Only some compounds are listed: those with a hit (about 6.8% of all), similar ones and a draw of the others.
KB-3-1 tox: qHTS assay for MDR1-selective chemotherapeutics: Primary screen using the parental adenocarcinoma cell KB-3-1 | KB-3-1 viability, CellTiter-Glo ATP luminescence, 72 h | Potency, µM (series often up to 46.1 µM), hits mostly cytotoxic | 400,000 compounds, 1.4% hits; also: % is scaled to controls: 0 for no effect and ±100 for the full control effect; nearly all actives have a fitted effect of over 60% in size
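Cytotoxicity measured as CellTiter-Glo luminescence after 72 h at 37 C. Compound titrations were pinned onto drug-naive KB-3-1 parental adenocarcinoma cells grown in DMEM with 10% FBS, and normalized data fitted to concentration-response curves.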
MCF10A rerep: A quantitative high throughput screen for small molecules that induce DNA re-replication in MCF 10a normal breast cells | Potency, µM (series often up to 46.1 µM), without a hit: top-dose activity, positive = re-replication, hits mostly activators | 350,000 compounds, 2.9% hits | MCF 10A DNA re-replication, Hoechst nuclear intensity, 48 h; also: % of control where 0% means no effect; nearly all actives have a fitted effect of over 50% in size
PINK1 expr mod: A Quantitative High throughput Screen to Identify Chemical Modulators of PINK1 Expression; PINK1 immunofluorescence, high-content cytometry, 24 h; Potency, µM (highest dose often 76.6 µM), for the others: top-dose activation (PINK1 increase), usual class: activators; 410,000 compounds, 0.2% hits; active = well fitted activation curve with a large enough effect; inconclusive = small, poorly fitted or top-dose-only effect; cell line not stated here; also: % of control where 0% means no effect; nearly all actives have a fitted effect of over 65% in size
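Stable cell line treated 24 h with compounds at 5 concentrations (CCCP controls), then fixed and immunostained for PINK1 plus nuclear and cell stains; PINK1 immunofluorescence quantified by laser-scanning microplate cytometry.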
SW480 rerep: A quantitative high throughput screen for small molecules that induce DNA re-replication in SW480 colon adenocarcinoma cells. SW480 DNA re-replication, Hoechst DNA content imaging, 48 h. Potency, µM (titrated, usually from 46.1 µM), for the others: at the top dose re-replication activation, hits mostly activators. 340,000 compounds, 1.8% hits. AID 624297, 2012; also: % of control where 0% means no effect; nearly all actives have a fitted effect of over 55% in size
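Readout is total intensity of Hoechst-stained nuclei, excited at 405 nm and collected at 500-530 nm. Compound treatment lasted 48 hr at 37 C in 5% CO2 before staining.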
PTAP TSG101 blk: qHTS Assay for Iinhibitors of HIV-1 Budding by Blocking the Interaction of PTAP/TSG101; Tumor susceptibility gene 101 protein (Homo sapiens), Q99816; Fluorescence polarization, FITC-PTAP peptide / Tsg101 binding; Potency, µM (highest dose often 115 µM), inactives show at the top dose activity change, negative = inhibition, usual class: inhibitors; 340,000 tested, under 10 active; AID 493005, 2010; active = well fitted inhibition curve with a large enough effect in the main read-out, with a control signal flat, not every such curve was filed as active; inconclusive = small, poorly fitted or top-dose-only effect, or effect the other way, or a change in a side signal; inactive = no such curve, though single readings can be large or run the other way; also: % of control where 0% means no effect
Target sequence (Q99816 whole entry, looked up): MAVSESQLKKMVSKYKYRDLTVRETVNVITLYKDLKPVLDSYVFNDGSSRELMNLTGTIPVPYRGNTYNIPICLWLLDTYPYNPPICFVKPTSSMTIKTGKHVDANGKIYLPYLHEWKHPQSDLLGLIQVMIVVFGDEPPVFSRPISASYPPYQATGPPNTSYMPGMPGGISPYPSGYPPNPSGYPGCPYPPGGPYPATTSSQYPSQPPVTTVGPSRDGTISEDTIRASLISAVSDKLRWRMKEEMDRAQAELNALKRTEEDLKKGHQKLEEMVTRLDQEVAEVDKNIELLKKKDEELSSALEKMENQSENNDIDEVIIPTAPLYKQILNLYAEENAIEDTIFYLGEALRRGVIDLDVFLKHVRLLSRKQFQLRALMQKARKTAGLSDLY
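Compounds were pin-transferred onto Tsg101 binding domain (10 uM final) in HEPES pH 7.5 buffer, then FITC-PTAP peptide was added at 50 nM final. After 20 min at RT, polarization reported peptide displacement across a qHTS concentration series.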
KB-V1 cytotox: qHTS assay for MDR1-selective chemotherapeutics: Primary screen using the drug-selected MDR subline cells KB-V1; KB-V1 MDR cells viability, CellTiter-Glo, 72 h; Potency, µM (highest dose often 46.1 µM), most hits filed as cytotoxic; 400,000 compounds, 3.4% hits; AID 1347076, 2019; also: % is scaled to controls: 0 for no effect and ±100 for the full control effect; nearly all actives have a fitted effect of over 60% in size
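In this primary screen, KB-V1 cells overexpressing P-gp are incubated with library compounds (lowest to highest concentration) for 72 h at 37 degrees C before a luminescent ATP viability read.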
The depositor's hits bear a star; i = inactive; ? = inconclusive; / = no result given; [ ] = another dose, or the depositor's remark. Unless noted, calls follow the shape of the dose curve; as a rule, active = well fitted curve in the direction sought with a large enough effect; inconclusive = small, poorly fitted or top-dose-only effect, or another doubt; inactive = no such curve, though single readings can be large; an effect the other way counts as inactive or inconclusive. Potency is read from the fitted curve at half-maximal effect.

SMILES | KB-3-1 tox | MCF10A rerep | PINK1 expr mod | SW480 rerep | PTAP TSG101 blk | KB-V1 cytotox
Cc1ccc(S(=O)(=O)NNC(=O)NC23CC4CC(CC(C4)C2)C3)cc1 | i | 9.0% | 1.9% | -3.4% | -3.4% | 20.6µM*
Fc1ccc(C2CC(c3ccco3)=NN2c2ccccc2)cc1 (stereo unspecified) | i | 0.92µM* | 0.2% | 20.6µM* | -4.5% | i
CC(=O)c1cccc(N=C2NC(=O)CS2)c1 | i | 0.7% | -1.0% | -4.6% | 0.3% | 6.51µM*
FC(F)(F)c1cnc2c(c1)[nH]c(=S)n2-c1ccc(Cl)cc1 | ? | ? | 39.8µM* | -4.1% | 0.6% | i
Cc1cccc(NC(c2ccc(C)s2)c2ccc3ccc(C)nc3c2O)n1 (stereo unspecified) | i | 5.8µM* | 0.2% | ? | -0.7% | i
Cc1ccccc1OCCn1cc(C=O)c2ccccc21 | ? | ? | -1.1% | -1.1% | -0.4% | 16.4µM*
Nc1ccccc1C#Cc1ccc([N+](=O)[O-])cc1 | i | ? | 1.1% | ? | -2.7% | i
COc1ccc(NC(=O)CCCSc2nc(-c3ccco3)cc(C(F)(F)F)n2)c(OC)c1 | ? | / | 1.7% | / | / | i
Cc1ccc2ccc(C(Nc3ccccc3)c3ccc(F)cc3)c(O)c2n1 (stereo unspecified) | i | / | / | / | / | ?
Cc1ccc(S(=O)(=O)N2CCN(C(=O)COC(=O)CC(C)c3ccccc3)CC2)c(C)c1 (stereo unspecified) | i | 0.1% | 0.5% | -2.3% | -0.2% | i
CC1C=CCC2C(=O)N(c3cccc(C(=O)N4CCN(c5ccc(F)cc5)CC4)c3)C(=O)C12 (stereo unspecified) | i | 3.2% | -3.1%[38.3 µM] | 1.1% | / | 18.4µM*
O=C1Cc2cc(S(=O)(=O)N3CCN(c4ccc(Br)cc4)CC3)ccc2N1 | i | / | / | / | / | i
CC(=O)c1ccc(N2Cc3ccccc3C2=NC(=O)c2cccs2)cc1 | i | 14.5% | 2.6% | 1.6% | -5.4% | ?
COc1cccc(C(c2c(NC(=O)c3ccccc3)sc(C)c2C)N2CCN(C)CC2)c1 (stereo unspecified) | ? | 12.6% | 14.2% | 2.2% | 2.2% | 20.6µM*
CCC(C)c1ccc(C(C)NC(=S)NCc2ccc(F)cc2)cc1 (stereo unspecified) | ? | ? | ? | ? | -7.2% | ?
O=C(CCCc1nc2ccccc2s1)N1CCN(c2ccccc2)CC1 | i | 2.4% | 0.9% | -2.4% | -0.1% | i
COc1cc(/C=N/NC(=O)c2cccc([N+](=O)[O-])c2)cc(OC)c1O | i | -3.2% | 1.6% | 2.8% | -3.3% | i
CC(=O)c1c(C(C)=O)c(C)n(Cc2ccccc2)c1C | i | 28.5% | 1.2%[38.3 µM] | -7.0% | -3.2% | 20.6µM*
CC(=O)Nc1ccc(S(=O)(=O)N(C)S(=O)(=O)c2ccc(F)cc2)cc1 | i | 13.2% | 28.5%[38.3 µM] | -0.8% | -4.0% | 16.4µM*
C/C(Cl)=C\Cn1c(NCCc2ccccc2)nc2c1c(=O)n(C)c(=O)n2C | i | 18.4µM* | 0.6%[38.3 µM] | 21.1% | -1.0% | ?
Cc1cccc(N2CCN(C(=O)CN3C(=O)CSc4c3c(C)nn4-c3ccccc3)CC2)c1C | i | / | 1.1% | / | / | i
Cc1ccc(C(=O)NCC(c2ccco2)S(=O)(=O)c2ccccc2)cc1C (stereo unspecified) | i | / | 1.7% | / | / | i
COC(=O)c1c(NC(=S)NN2CCOCC2)sc2c1CCCC2 | i | 11.2% | 7.8% | 0.4% | 0.0% | i
COc1ccccc1N(Cc1ccccc1)S(=O)(=O)c1cccc(C(=O)Nc2cc(C)ccn2)c1 | 16.4µM* | 4.6% | -0.9% | 21.1% | -2.5% | i
O=C(Cn1c(=O)n(-c2ccccc2Cl)c(=O)c2sc3ccccc3c21)NC1CCCCC1 | i | / | 0.8% | / | / | i
SMILES | KB-3-1 tox | MCF10A rerep | PINK1 expr mod | SW480 rerep | PTAP TSG101 blk | KB-V1 cytotox
CC(C)(C)C(=O)Cn1ncc(Cl)c(Cl)c1=O | i | 2.06µM* | 0.3% | ? | -8.5% | ?
CC(=O)N1CCc2c(sc3c2c(=O)n(-c2cc(Cl)ccc2C)c(=O)n3C)C1 | ? | / | -1.3% | / | / | ?
Cc1ccc(C(=O)NC(C#N)=C(Cl)Cl)cc1 | ? | 9.2µM* | -1.1% | ? | -1.7% | i
CSc1nc(-c2ccccc2)c(-c2ccccc2)[nH]1 | ? | ? | 2.0% | ? | -5.3% | 11.6µM*
O=c1cc(/C=C/c2cccs2)[nH]c2ccccc12 | ? | ? | 15.5%[38.3 µM] | ? | -5.3% | ?
CC1CCCC(C)N1C(=C(Cl)Cl)C(=C1SCCS1)[N+](=O)[O-] (stereo unspecified) | 25.9µM* | -10.0% | 4.2% | -3.0% | 1.9% | ?
O=C(CCCCCn1c(=O)c2sccc2n(Cc2ccc(Cl)cc2)c1=O)NCc1ccc2c(c1)OCO2 | / | / | -1.5% | / | / | /
O=S(=O)(NCCc1csc2nc(-c3ccc(F)cc3)nn12)c1ccc(Oc2ccccc2)cc1 | / | / | 1.2% | / | / | /
Nc1nnc(SCC(=O)c2ccccc2)s1 | i | 1.6% | 3.2% | -5.0%[9.22 µM] | 1.1% | i
Cc1cccc(N(CC(=O)NC2CCCCC2)C(=O)c2ccc(C)s2)c1 | i | ? | -0.5%[38.3 µM] | 7.31µM* | -6.5% | i
Cc1c(CN2CCc3c([nH]c4ccccc34)C2C2CCCCC2)cnn1C (stereo unspecified) | i | 18.4µM* | 0.4% | 6.0% | -3.2% | i
CC(=O)c1ccc(NC(=O)C2=CC(c3ccc(C)cc3)=NS(=O)(=O)N2C)cc1 | i | / | -0.3% | / | / | i
CC(C)(C)NC(=O)CCN(/N=C/c1ccc([N+](=O)[O-])o1)C1=NS(=O)(=O)c2ccccc21 | 18.4µM* | 23.1µM* | -2.2% | 13µM* | -6.4% | i
CCN1C(=O)c2cccc3c(S(=O)(=O)Nc4nc(C)cs4)ccc1c23 | ? | 14.6µM* | 7.0% | -0.9% | -5.5% | i
O=C(Nc1cccc(C(=O)N2CCN(c3ccccc3)CC2)c1)c1nsc2ccccc12 | i | / | -0.2% | / | / | i
O=S(=O)(c1cccc(-c2nc3ccccc3s2)c1)N1CCOCC1 | ? | 19.0% | ? | 20.0% | 3.1% | 16.4µM*
Cc1cccc(N(CC(=O)Nc2ccccc2F)S(C)(=O)=O)c1 | i | 17.3% | 0.3%[38.3 µM] | -0.6% | -4.2% | 23.1µM*
Cc1ccc(C)c(C(=O)N(Cc2nc(-c3ccc(Cl)cc3)no2)C(C)C)c1 | i | 23.1µM* | 27.5% | 2.3% | -7.9% | i
